# Reference: PubChem BioAssay (NCATS)
# Records with an inconclusive call do not appear. Active and inactive are the calls of the source. Calls follow the shape of the dose curve; as a rule, active = well fitted inhibition curve with a large enough effect; inconclusive = small, poorly fitted or top-dose-only effect; inactive = no such curve, though single readings can be large or run the other way.
# Molecular target: Retinaldehyde dehydrogenase 3 (Homo sapiens) (UniProt P47895)
# Assay: qHTS for Inhibitors of the Aldehyde Dehydrogenase Family (ALDH1A3) Primary screen (AID 2061315);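 also: plate controls were DMSO vehicle for no effect and reference inhibitor for full effect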
# Details: ALDH inhibition qHTS; series mostly up to 56 µM; activity change, negative = inhibition: at the top concentration
row,SMILES,"activity change, negative = inhibition"
1,Cc1c(P(=S)(c2ccccc2)c2ccccc2)[n+]2ccccc2n1CCCCCc1ccccc1,17.2% (inactive)
2,COc1ccc(NC(=O)c2cnn3c(C)cc(C)nc23)cc1F,-15.6% (inactive)
3,COc1ccc(C2=Nn3c(nnc3-c3ccccc3Cl)SC2)cc1OC1CCCC1,9.93% (inactive)
4,Fc1cnc(-c2ccccc2C(F)F)nc1NCC1CCN(c2cnccn2)C1 (stereo not given),-4.35% (inactive)
5,COc1ccc(Cn2ncc3c4sc(C)cc4n(C)c3c2=O)cc1F,-1.85% (inactive)
6,Cc1nc(N2CCOCC2)c2nc(-c3ccccc3)n(CCN3CCOCC3)c2n1,-3.01% (inactive)
7,Fc1ccc(-c2c(P(=S)(c3ccccc3)c3ccccc3)n3ccccc3[n+]2C/C=C/c2ccccc2)cc1,2.88% (inactive)
8,COc1cccc(-c2nnc3n2N=C(c2cc(OC)ccc2OC)CS3)c1,5.53% (inactive)
9,CNc1cc2c(cc1S(=O)(=O)Nc1ccc(C)c(C)c1)CCC(=O)N2,-7.14% (inactive)
10,CCCCNC(=S)NCCCc1cnc[nH]1,6.54% (inactive)
11,C=CC1C(OC2OC(CO)C(O)C(O)C2O)OC=C2C(=O)N3C(C(=O)O)Cc4c([nH]c5ccccc45)C3CC21 (stereo not given),-16.2% [at 28 µM] (inactive)
12,CCN(CC)CCCn1c(-c2ccccc2)nc2c(NCCOC)nc(C)nc21,11.6% (inactive)
13,CS(=O)(=O)c1ccc(C(=O)OCC(=O)N2CCN(CCC3CCCCC3)CC2)cc1[N+](=O)[O-],1.92% (inactive)
14,CNc1nnc(-c2cccc3ccccc23)o1,-0.79% (inactive)
15,O=c1c2ccccc2nc(-c2ccccc2O)n1Cc1ccccc1,-3.43% (inactive)
16,CC(=O)O[C@@]1(C)[C@@H]2CC(=C(C)C)C(=O)C[C@@]2(C)CC[C@H]1OC(=O)C1(C)OC1C (stereo not given in full),14.4% (inactive)
17,CC(=O)Nc1sc2c(c1C(=O)c1ccccc1)CCN(C(C)C)C2,-0.568% (inactive)
18,Fc1cccc(CNc2ncnc3ccc(-c4cccnc4)cc23)c1,-14.8% (inactive)
19,O=c1c2ccc(F)cc2nc2sc(Nc3ccc4c(c3)CCC4)nn12,-0.822% (inactive)
20,O=C1CCCC2=C1C(c1[nH]ncc1Cl)N=C(Nc1nc3ccccc3s1)N2 (stereo not given),14.7% (inactive)
21,O=S1(=O)N=C(Oc2ccccc2C(F)(F)F)c2ccccc21,-0.889% (inactive)
22,S=C(Nc1ccc(Cl)c(Cl)c1)Nc1nnc(-c2ccncc2)s1,20.4% (inactive)
23,COc1ccc(S(=O)(=O)NC2CCN(C#N)CC2)cc1,0.762% (inactive)
24,O=C(NCc1ccc(Cl)c(Cl)c1)Nc1nnc(-c2ccncc2)s1,6.66% (inactive)
25,Cc1cccc(-c2ccc3ncnc(N(C)Cc4ccco4)c3c2)c1,7.89% (inactive)
